Measured values as given in PubChem BioAssay (Tox21).
Records with an inconclusive call do not appear. Active and inactive are the calls of the source. Unless noted, calls follow the shape of the full dose curve.

Tests used:
[1] = target: Gonadotropin-releasing hormone receptor (Homo sapiens) (UniProt P30968); experiment: Human gonadotropin-releasing hormone receptor (GnRHR) small molecule agonists, calcium flux assay in GnRHR-HEK293 cells (AID 1920063); also: nearly all actives have a fitted effect of over 35% in size
Gonadotropin-releasing hormone receptor (Homo sapiens), sequence (P30968 whole entry, looked up): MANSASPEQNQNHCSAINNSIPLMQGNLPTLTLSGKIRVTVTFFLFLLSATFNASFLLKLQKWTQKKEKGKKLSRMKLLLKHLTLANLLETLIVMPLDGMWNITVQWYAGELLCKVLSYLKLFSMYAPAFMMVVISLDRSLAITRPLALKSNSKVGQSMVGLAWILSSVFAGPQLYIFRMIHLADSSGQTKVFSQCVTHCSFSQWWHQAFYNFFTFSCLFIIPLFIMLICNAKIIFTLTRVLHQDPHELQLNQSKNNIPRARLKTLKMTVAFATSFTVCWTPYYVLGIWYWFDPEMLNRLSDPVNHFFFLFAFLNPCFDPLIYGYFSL
In short: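 Intracellular calcium rise is the read-out: engineered human GnRHR HEK293 cells, dye-loaded, are exposed to DMSO-dissolved compounds and fluorescence at Ex/Em 480/540 is tracked for 3 min.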

[2] = target: KiSS-1 receptor (Homo sapiens) (UniProt Q969F8); experiment: Human kisspeptin (KISS1R) small molecule agonists, calcium flux assay in KISS1R-HEK293 cells (AID 1920064; active = well fitted activation curve with a large enough effect in the repeat runs)
KiSS-1 receptor (Homo sapiens), sequence (Q969F8 whole entry, looked up): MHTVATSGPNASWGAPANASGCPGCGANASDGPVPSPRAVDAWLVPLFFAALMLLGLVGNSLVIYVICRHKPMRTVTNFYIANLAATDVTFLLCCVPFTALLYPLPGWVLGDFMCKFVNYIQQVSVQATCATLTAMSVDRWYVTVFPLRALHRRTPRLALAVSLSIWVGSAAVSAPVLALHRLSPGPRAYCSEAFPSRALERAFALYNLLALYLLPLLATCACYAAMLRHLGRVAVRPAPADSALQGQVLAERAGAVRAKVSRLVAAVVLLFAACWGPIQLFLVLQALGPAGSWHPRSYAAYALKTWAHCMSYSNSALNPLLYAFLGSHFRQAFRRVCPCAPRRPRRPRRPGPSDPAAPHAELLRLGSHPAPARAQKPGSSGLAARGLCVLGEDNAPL
In short: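 Concentration-response testing used 15 concentrations in triplicate on human KISS1R-expressing HEK293 cells. Calcium-dependent fluorescence (Ex/Em 480/540) was followed kinetically for 3 min after compound transfer.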

[3] = G protein-coupled receptor (GPCR) small molecule agonists, calcium flux assay: HEK293 wild type cell line counter screen (AID 1920065)
In short: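 Fluorescence intensity signals activation. After overnight (18 h) culture and a 1 h calcium dye load at 37 C, compounds are added by pin tool and the plate read at 480/540 nm for 3 min in 1 s steps.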

[4] = p53 small molecule agonists, cell-based qHTS assay with human liver microsomes (AID 1963577);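 also: p53 response element beta-lactamase reporter cells with liver microsomes plus NADPH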
In short: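 Metabolically competent format: test substances, human liver microsomes and NADPH (both 0.5 mg/mL final) incubated with p53RE-bla cells 16 h at 37 C. Beta-lactamase reporter signal then quantified by fluorescence.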

[5] = p53 small molecule agonists, cell-based qHTS assay with rat liver microsomes (AID 1963578)
In short: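 Each plate received p53RE-bla cells, then compound, then rat liver microsomes and NADPH (both 0.5 mg/mL final). Plates were held 16 h at 37 C, and beta-lactamase activity was detected with LiveBLAzer over 2 h.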

[6] = p53 small molecule agonists, cell-based qHTS assay with human liver microsomes: qHTS cell viability counter screen (AID 1963579); also: nearly all actives have a fitted effect of over 45% in size
In short: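 Tox21 library compounds, delivered from DMSO stocks, were tested on p53RE-bla cells together with 0.5 mg/mL human liver microsomes and 0.5 mg/mL NADPH (final) over 16 h at 37 C; CellTiter-Glo luminescence served as the cytotoxicity measure.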

[7] = p53 small molecule agonists, cell-based qHTS assay with rat liver microsomes: qHTS cell viability counter screen (AID 1963580); also: nearly all actives have a fitted effect of over 45% in size
In short: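 After the beta-lactamase ratio was read, CellTiter-Glo was added to the same wells and luminescence measured at 30 min; cells had been treated 16 h at 37 C with compounds, rat liver microsomes and NADPH (0.5 mg/mL final each).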

[8] = p53 small molecule agonists, cell-based qHTS assay: qHTS cell viability counter screen (AID 1963581); also: nearly all actives have a fitted effect of over 45% in size
In short: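 Luminescence from CellTiter-Glo, reflecting ATP content, serves as the cytotoxicity measure; it is taken after the 2 h reporter substrate step in HCT-116 p53RE-bla cells dosed for 16 h at 37 C.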

[9] = p53 small molecule agonists, cell-based qHTS assay (AID 1963582; active = well fitted activation curve with a large enough effect in the signal ratio in the repeat runs, not every such curve was filed as active; the % refers to the signal ratio)
In short: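 After plating, p53RE-bla cells sat 5 h in the incubator; compounds or DMSO vehicle were pinned in; a 16 h incubation at 37 C followed; FRET substrate was added and, 2 h later at RT, fluorescence was measured.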

[10] = target: 5-hydroxytryptamine receptor 2A (Homo sapiens) (UniProt P28223); experiment: 5-hydroxytryptamine receptor 2A (HTR2A) small molecule antagonists, cell-based qHTS assay (AID 1963586); also: nearly all actives have a fitted effect of over 45% in size
5-hydroxytryptamine receptor 2A (Homo sapiens), sequence (P28223 whole entry, looked up): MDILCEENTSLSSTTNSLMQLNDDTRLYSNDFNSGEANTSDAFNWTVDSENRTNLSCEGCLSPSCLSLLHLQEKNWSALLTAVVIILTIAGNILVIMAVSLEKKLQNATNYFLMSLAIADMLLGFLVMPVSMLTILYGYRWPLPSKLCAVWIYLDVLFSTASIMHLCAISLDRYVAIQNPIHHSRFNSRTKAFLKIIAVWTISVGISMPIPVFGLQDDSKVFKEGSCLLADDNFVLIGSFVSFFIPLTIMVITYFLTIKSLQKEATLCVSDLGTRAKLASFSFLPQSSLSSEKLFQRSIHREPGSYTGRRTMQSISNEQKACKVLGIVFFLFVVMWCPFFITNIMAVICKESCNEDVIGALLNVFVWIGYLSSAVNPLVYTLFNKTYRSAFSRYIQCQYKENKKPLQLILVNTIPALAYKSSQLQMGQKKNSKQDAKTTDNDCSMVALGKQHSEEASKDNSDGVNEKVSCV
In short: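 CHO cells stably expressing human HTR2A were plated for 18 h at 37 C, then loaded with calcium dye for 1 h. Compounds were preincubated 5 min at room temperature before DOI (4 nM solution) was added. Kinetic fluorescence was read for 3 min.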

[11] = target: 5-hydroxytryptamine receptor 2A (Homo sapiens) (UniProt P28223); experiment: 5-hydroxytryptamine receptor 2A (HTR2A) small molecule agonists, cell-based qHTS assay (AID 1963587); also: nearly all actives have a fitted effect of over 30% in size
In short: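 CHO cells stably expressing human HTR2A, plated 18 h, loaded with calcium dye 1 h at 37 C. Agonist mode: compounds added and intracellular calcium fluorescence recorded kinetically for 2 min at 1 sec intervals.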

[12] = target: Muscarinic acetylcholine receptor M1 (Homo sapiens) (UniProt P11229); experiment: Cholinergic receptor muscarinic 1 (CHRM1) small molecule antagonists, cell-based qHTS assay (AID 1963588); also: nearly all actives have a fitted effect of over 40% in size
Muscarinic acetylcholine receptor M1 (Homo sapiens), sequence (P11229 whole entry, looked up): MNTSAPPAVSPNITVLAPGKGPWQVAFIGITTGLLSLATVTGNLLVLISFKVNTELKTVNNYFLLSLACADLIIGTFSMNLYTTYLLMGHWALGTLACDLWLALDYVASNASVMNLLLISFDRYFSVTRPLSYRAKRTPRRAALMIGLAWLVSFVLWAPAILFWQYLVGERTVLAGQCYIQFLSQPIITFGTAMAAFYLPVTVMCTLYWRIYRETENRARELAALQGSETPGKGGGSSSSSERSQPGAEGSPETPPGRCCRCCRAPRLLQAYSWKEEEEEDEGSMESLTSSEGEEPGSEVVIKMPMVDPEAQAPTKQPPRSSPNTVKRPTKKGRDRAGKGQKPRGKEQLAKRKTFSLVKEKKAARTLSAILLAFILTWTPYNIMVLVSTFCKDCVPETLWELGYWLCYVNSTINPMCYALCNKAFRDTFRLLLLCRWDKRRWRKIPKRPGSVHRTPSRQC
In short: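 Compounds were tested at 15 concentrations in three independent runs. Dye-loaded CHRM1-CHO cells were exposed 5 min at room temperature before stimulation by acetylcholine added at 50nM. Intracellular calcium was read kinetically on FDSS for 3 min.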

[13] = target: Muscarinic acetylcholine receptor M1 (Homo sapiens) (UniProt P11229); experiment: Cholinergic receptor muscarinic 1 (CHRM1) small molecule agonists, cell-based qHTS assay (AID 1963589); also: nearly all actives have a fitted effect of over 35% in size
In short: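 Fluorescent calcium dye reports M1 activation in stably transfected CHO cells. Compounds, 15 concentrations, added after 1 h dye loading at 37 C; kinetic reading at 1 sec intervals.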

[14] = cAMP Responsive Elements (CRE) small molecule agonists, cell-based qHTS assay (AID 1963590)
In short: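 Compound exposure lasted 3 h at 37 C/5% CO2 in CRE-bla HEK 293T cells grown in assay medium with 10% dialyzed FBS and 25 mM HEPES. Reporter signal came from LiveBLAzer B/G FRET substrate, 2 h, room temperature.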

[15] = target: Beta-2 adrenergic receptor (Homo sapiens) (UniProt P07550); experiment: Adrenergic beta2 receptor (ADRB2) small molecule antagonists, cell-based qHTS assay (AID 1963592); also: series mostly up to about 92 µM; nearly all actives have a fitted effect of over 50% in size
Beta-2 adrenergic receptor (Homo sapiens), sequence (P07550 whole entry, looked up): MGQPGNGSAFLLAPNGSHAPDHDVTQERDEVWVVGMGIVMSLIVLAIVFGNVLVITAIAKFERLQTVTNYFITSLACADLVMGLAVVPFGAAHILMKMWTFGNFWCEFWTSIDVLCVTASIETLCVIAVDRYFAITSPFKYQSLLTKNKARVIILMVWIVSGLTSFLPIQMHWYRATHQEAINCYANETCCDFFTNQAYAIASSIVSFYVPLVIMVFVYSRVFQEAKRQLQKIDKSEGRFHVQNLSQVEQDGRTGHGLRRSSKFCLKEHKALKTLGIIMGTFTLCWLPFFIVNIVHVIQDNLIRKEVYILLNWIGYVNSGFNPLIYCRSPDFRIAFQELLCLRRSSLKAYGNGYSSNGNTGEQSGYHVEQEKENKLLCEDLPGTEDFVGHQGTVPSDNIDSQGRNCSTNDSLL
In short: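 Assay format: CHO-ADRB2 cells, 18-20hr seeding at 37C/5% CO2, then compound plus 1nM isoproterenol agonist mix for 0.5hr RT. Homogeneous time-resolved fluorescence cAMP detection after 1hr, expressed as 665/615 nm ratio.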

[16] = target: D(2) dopamine receptor (Homo sapiens) (UniProt P14416); experiment: Dopamine D2 receptor (DRD2) small molecule agonists, cell-based qHTS assay (AID 1963594); also: nearly all actives have a fitted effect of over 35% in size
D(2) dopamine receptor (Homo sapiens), sequence (P14416 whole entry, looked up): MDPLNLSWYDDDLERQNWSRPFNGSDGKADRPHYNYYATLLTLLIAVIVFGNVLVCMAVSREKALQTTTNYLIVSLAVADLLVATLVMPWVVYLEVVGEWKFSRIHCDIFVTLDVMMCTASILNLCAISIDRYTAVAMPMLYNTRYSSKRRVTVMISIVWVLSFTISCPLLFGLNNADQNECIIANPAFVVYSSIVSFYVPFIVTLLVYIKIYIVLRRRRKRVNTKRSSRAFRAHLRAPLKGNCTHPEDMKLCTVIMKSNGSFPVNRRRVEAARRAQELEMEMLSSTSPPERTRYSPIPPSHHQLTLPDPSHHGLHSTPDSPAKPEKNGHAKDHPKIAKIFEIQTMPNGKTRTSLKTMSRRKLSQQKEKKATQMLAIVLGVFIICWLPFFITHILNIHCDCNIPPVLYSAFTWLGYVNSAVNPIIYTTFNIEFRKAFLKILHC
In short: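 HEK293 cells stably expressing human DRD2, pre-treated with PDE inhibitor Ro20-1724 (0.1 mM final) and compound 10 min at room temperature, then stimulated with NKH477 (200nM […]) for 30 min. cAMP read by HTRF (665/620 nm).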

[17] = target: Beta-2 adrenergic receptor (Homo sapiens) (UniProt P07550); experiment: Adrenergic beta2 receptor (ADRB2) small molecule agonists, cell-based qHTS assay (AID 1963593);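 also: CHO cells stably overexpressing human ADRB2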
In short: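 CHO cells stably over-expressing ADRB2 were plated overnight at 37C, then dosed with compounds plus a stimulation mix containing 100uM IBMX and 25uM Ro-20-1724 for 0.5hr at room temperature. cAMP was measured by HTRF competition, 1hr.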

[18] = target: D(2) dopamine receptor (Homo sapiens) (UniProt P14416); experiment: Dopamine D2 receptor (DRD2) small molecule antagonists, cell-based qHTS assay (AID 1963595; active = well fitted inhibition curve with a large enough effect in the signal ratio in the repeat runs, with a control signal flat; the % refers to the signal ratio)
In short: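 Human DRD2 antagonist qHTS measuring cAMP by HTRF. The cells are exposed to compound for 10 min, then to NKH477 (200 nM) and quinpirole (12 nM) for 30 min at RT, with Ro20-1724 (0.1 mM) present throughout.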

[19] = cAMP Responsive Elements (CRE) small molecule antagonists, cell-based qHTS assay (AID 1963591; active = well fitted inhibition curve with a large enough effect in the signal ratio in the repeat runs, not every such curve was filed as active; the % refers to the signal ratio)
In short: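 Stimulation used NKH477 at a final 0.25 uM for 3 h in compound-treated CRE-bla HEK293T cells, seeded 18 h beforehand. Reporter activity was measured with LiveBLAzer B/G FRET substrate after 2 h at room temperature.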

Measured: Potency

CN(C)CCCNCCC#N
not listed: [17] | [18] | [19]
inactive: all other assays above

CCCC(=O)OCC(COC(=O)CCC)OC(=O)CCC
not listed: [19]
inactive: all other assays above

CO[Si](OC)(OC)c1ccccc1
inactive: all assays above

Oc1ccc(Sc2ccc(O)cc2)cc1
not listed: [17]
inactive: all other assays above

Nc1ccc(N=Nc2ccccc2)c(N)n1
not listed: [12] | [13] | [15] | [19]
inactive: all other assays above

CC(O)Cn1cnc2c1c(=O)n(C)c(=O)n2C (configuration not stated)
not listed: [14] | [18]
inactive: all other assays above

CCCCCCCCCCCC(=O)OC[C@@H](O)[C@H]1OC[C@H](OCCO)[C@H]1OCCO
inactive: all assays above
